TSG101-PTAP inh: blocks PTAP/TSG101 interaction to inhibit HIV-1 budding; Q99816; Fluorescence polarization, FITC-PTAP peptide / Tsg101 binding; Potency, µM (top dose mostly 115 µM), hits mostly inhibitors; 340,000 tested, under 10 active; AID 493005; active = well fitted inhibition curve with a large enough effect in the main read-out, with a control signal flat, not every such curve was filed as active; inconclusive = small, poorly fitted or top-dose-only effect, or effect the other way, or a change in a side signal; inactive = no such curve, though single readings can be large or run the other way
Target sequence (Q99816 whole entry, looked up): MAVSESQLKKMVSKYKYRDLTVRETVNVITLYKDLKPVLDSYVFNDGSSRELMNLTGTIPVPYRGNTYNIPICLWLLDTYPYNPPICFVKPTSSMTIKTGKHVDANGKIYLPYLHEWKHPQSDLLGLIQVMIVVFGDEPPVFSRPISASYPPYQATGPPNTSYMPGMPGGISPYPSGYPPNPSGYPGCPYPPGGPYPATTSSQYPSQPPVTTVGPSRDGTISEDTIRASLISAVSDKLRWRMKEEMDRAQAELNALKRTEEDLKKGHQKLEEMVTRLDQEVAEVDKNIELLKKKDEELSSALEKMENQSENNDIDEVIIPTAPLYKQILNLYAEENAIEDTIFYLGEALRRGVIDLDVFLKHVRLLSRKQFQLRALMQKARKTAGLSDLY
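Fluorescence anisotropy tracks displacement of a FITC-tagged PTAP peptide (50 nM) from the Tsg101 binding domain (10 uM), following a 20 min room-temperature incubation at pH 7.5.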
BRCA1 expr act: activators of BRCA1 expression; MCF7-BRCA1-FFLuc reporter, luminescence, 48 h; response scale: scaled: vehicle 0%, 10 µM genistein 100%; Potency, µM (series often up to 46.1 µM), usual class: activators; 1.1% of 380,000 active; AID 624202; also: nearly all actives have a fitted effect of over 80% in size
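First, MCF7-BRCA1-FFLuc cells (2000/well) attach for 2 h; next, compounds are pin-added and incubated 48 h at 37 °C; finally, luciferase reagent is added and luminescence read after 15 min.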
S-ASM inh: human S-ASM enzyme inhibition; 0.006% of 340,000 active; placental ASM, HMU-PC fluorogenic substrate, 60 min; Potency, µM (series often up to 57.5 µM), usual class: inhibitors
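Steps: dispense placental human ASM, pin compound, wait 10 min at room temperature, add HMU-PC0 substrate at 9 uM final, incubate 60 min at 37 °C, add stop solution raising pH to 10, read fluorescence.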
TSHR antag: blocks TSH signaling through the human TSH receptor; 0.2% of 330,000 active; P16473; TSHR-expressing cells, TSH-stimulated cAMP HTRF, 2 h; active compounds read low; AID 504810; activity change, negative = inhibition, % at 11.5 µM;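 active = activity change below a set negative limit, meaning inhibition stronger than a set level, cut at about -70% in these data; inconclusive = activity change between two set negative limits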
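Competitive HTRF cAMP read-out (cryptate anti-cAMP antibody, cAMP-d2; 30 min, room temperature) in freshly harvested TSHR cells. Compounds added before TSH at EC80 (4nM final), followed by 2 hours' incubation at 37 deg C.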
Apoferritin bind: binds horse apoferritin like a general anesthetic; P02791; apoferritin/1-aminoanthracene competitive binding, fluorescence; Potency, µM (top dose mostly 77.5 µM), actives largely listed as inhibitors; 0.074% of 350,000 active; also: nearly all actives have a fitted effect of over 20% in size
Target sequence (P02791 2-175 limits assumed): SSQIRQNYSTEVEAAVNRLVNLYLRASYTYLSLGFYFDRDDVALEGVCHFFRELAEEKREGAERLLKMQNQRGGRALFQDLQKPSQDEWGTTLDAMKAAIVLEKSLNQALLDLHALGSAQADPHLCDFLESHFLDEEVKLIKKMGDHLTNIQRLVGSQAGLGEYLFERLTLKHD
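Read-out: endpoint 1-AMA fluorescence, excitation 380 nm and emission 535 nm, after compounds sit 10 min at room temperature with 10 uM horse-spleen apoferritin in 50% saturated 1-AMA/PBS. Values come from four-parameter Hill fits.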
Of the large screens only hits and unclear results are named; the others gave an inactive call. Compounds with a hit are over-represented: about 1.2% of the library has one in this group of screens. Unless noted, calls follow the shape of the dose curve; as a rule, active = well fitted curve in the direction sought with a large enough effect; inconclusive = small, poorly fitted or top-dose-only effect, or another doubt; inactive = no such curve, though single readings can be large; an effect the other way counts as inactive or inconclusive.

C[N+](C)(C)c1ccc(/C=C/c2ccnc3ccccc23)cc1	none (no result: TSG101-PTAP inh, S-ASM inh, TSHR antag, Apoferritin bind)
O=c1c2ccccc2nc2ccc(NCc3cccs3)nn12	BRCA1 expr act 11µM
CCC(C)c1cc([N+](=O)[O-])cc([N+](=O)[O-])c1OC(=O)OC(C)C (stereo not given)	none (no result: TSG101-PTAP inh, BRCA1 expr act, S-ASM inh, TSHR antag)
Cc1nc2ccccc2n1CC(=O)N/N=C\c1ccccn1	none
Cc1cccc(C(=O)NNC(=O)C(=O)NC(C)(C)C)c1	none
c1ccc(CN=C2NN=C(c3ccccc3)CS2)cc1	none
Fc1cccc(CSc2nc3ccncc3[nH]2)c1	BRCA1 expr act inconclusive
O=c1c2ccccc2oc2cc(NCCCN3CCOCC3)ccc12	BRCA1 expr act 5.62µM
COc1ccccc1OCc1csc(N)n1	none
COc1cc2c3cc1Oc1c(OC)c(OC)cc4c1[C@@H](Cc1ccc(OC(=O)c5ccc([N+](=O)[O-])cc5)c(c1)Oc1ccc(cc1)C[C@@H]3N(C)CC2)N(C)CC4	none (no result: TSG101-PTAP inh, BRCA1 expr act, S-ASM inh, TSHR antag)
Clc1cccc(-c2nc3ccc(Cl)cn3c2Cc2ccsc2)c1	BRCA1 expr act 13µM (no result: TSG101-PTAP inh, S-ASM inh, TSHR antag, Apoferritin bind)
O=C(Nc1nc2ccccc2n1CCN1CCOCC1)c1cccc([N+](=O)[O-])c1	none (no result: TSG101-PTAP inh, BRCA1 expr act, S-ASM inh, Apoferritin bind)
CN(C)C(=O)CSc1nnc2sc3ccccc3n12	none
C(=Nc1cccnc1)c1ccnc2ccccc12	none (no result: TSG101-PTAP inh, S-ASM inh, TSHR antag, Apoferritin bind)
C(=NOCc1ccccc1)c1ccncc1	none (no result: TSHR antag, Apoferritin bind)
Cc1cccc(-c2noc(-c3ccccc3C(=O)NCC3CCCO3)n2)c1 (stereo not given)	BRCA1 expr act 6.3µM, Apoferritin bind inconclusive
CCOC(=O)c1ccc(NC(=O)CCn2nnc3ccccc32)cc1	none
COc1ccc(-c2csc(NC(=O)c3ccccc3NS(=O)(=O)c3ccc(F)c(F)c3)n2)cc1	TSHR antag -88
O=[N+]([O-])c1ccc(CNc2cccc(F)c2)s1	Apoferritin bind inconclusive
O=C(c1ccc2c(=O)n(Cc3ccco3)c(=S)[nH]c2c1)N1CCN(Cc2ccc3c(c2)OCO3)CC1	none (no result: TSG101-PTAP inh, S-ASM inh, TSHR antag, Apoferritin bind)
CS(=O)(=O)c1ccccc1NC(=O)COc1ccccc1C(=O)Nc1ccccc1	none (no result: TSG101-PTAP inh, S-ASM inh, TSHR antag, Apoferritin bind)
Cc1nc2ccccc2n1CC(=O)N/N=C\C=C\c1ccccc1	TSHR antag -81
Cc1cc(C)cc(CC2CC(=O)N(c3nc(C)cc(C)n3)C2=O)c1 (stereo not given)	Apoferritin bind 5.6µM
CCCCN(C)C(=O)c1cc2cc3cc(OC)ccc3nc2o1	BRCA1 expr act 6.3µM
O=c1cc(-c2ccsc2)oc2ccc(-c3ccc4cc[nH]c4c3)cc12	BRCA1 expr act 5.62µM, S-ASM inh inconclusive (no result: Apoferritin bind)
CC1(C)OC(=O)C2(Cc3cc([N+](=O)[O-])ccc3N3CCCCCC32)C(=O)O1 (stereo not given)	none (no result: TSG101-PTAP inh, S-ASM inh, TSHR antag, Apoferritin bind)
CC(O)(c1ccccc1)c1nc(-c2cccc(C(=O)O)c2)cs1 (stereo not given)	BRCA1 expr act 10µM (no result: TSG101-PTAP inh, S-ASM inh, TSHR antag, Apoferritin bind)
O=c1[nH]cnc2cc(-c3ccccc3)sc12	BRCA1 expr act 2.8µM
Cc1ccc(N/N=C/c2ccc3c(c2)OCCO3)cc1Cl	BRCA1 expr act 3.2µM
CCn1c(C)cs/c1=N\S(=O)(=O)c1ccccc1	none (no result: Apoferritin bind)
COc1cc(C(=S)N2CCCC2)ccc1OCc1ccc(C)cc1	BRCA1 expr act 11.2µM, Apoferritin bind inconclusive
c1ccc(Cc2nnc(-c3ccccc3)o2)cc1	none
CCCCN(C)C(=O)c1cc2cc3ccc(OC)cc3nc2o1	BRCA1 expr act 4.5µM
c1ccc2oc(NC3=NCN(C4CCCCC4)CN3)nc2c1	BRCA1 expr act 2.8µM
COc1ccc(Cn2nnnc2C(c2ccccn2)N2CCN(c3cc(Cl)ccc3C)CC2)cc1 (stereo not given)	TSHR antag -93
O=C(Nc1ccc(N2CCCC2)c(Cl)c1)c1ccc(Br)o1	BRCA1 expr act 3.98µM, Apoferritin bind inconclusive
COc1ccc(-c2c(C3C4C=CCCC4(C)C(=O)N3Cc3ccccc3)ccc3ccccc23)cc1 (stereo not given)	none (no result: TSG101-PTAP inh, BRCA1 expr act, S-ASM inh, TSHR antag)
N#CC[n+]1cccc(Br)c1	none (no result: TSG101-PTAP inh, S-ASM inh, TSHR antag, Apoferritin bind)
Cc1ccc(NC(=S)N2CCCCCC2)cc1	BRCA1 expr act 13µM
CCCCC/C=C\C\C=C/C=C/C=C/[C@@H](SC[C@H](N)C(=O)O)[C@@H](O)CCCC(=O)O	none (no result: TSG101-PTAP inh, BRCA1 expr act, S-ASM inh, TSHR antag)
CSCc1ccc(C(=O)Nc2ccc(C(N)=O)cc2)cc1	BRCA1 expr act 5.6µM
O=C(Nc1ccc2nc3n(c(=O)c2c1)CCCCC3)C(=O)N1CCN(c2ccccc2F)CC1	TSHR antag -122
Nc1c(Cl)cc(/C=C2\C=Cc3ccccc32)cc1Cl	none (no result: TSG101-PTAP inh, S-ASM inh, TSHR antag, Apoferritin bind)
COCCn1c(COc2ccc(C)cc2)nc2ccccc21	BRCA1 expr act 11µM
Cc1ccc(NC(=O)CC(=O)c2ccccc2)cc1C	BRCA1 expr act 6.3µM, Apoferritin bind inconclusive

Screening results from PubChem.
